Compound activity (PubChem)
tim23-1 inh = growth inhibitors of tim23-1 mutant yeast | S. cerevisiae tim23-1 growth, BacTiter-Glo luminescence, 24 h | inhibition, % at 20 µM | hit rate 1.3% among 330,000;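 active = growth inhibition of the mutant yeast at or above 50%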;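 note: temperature-sensitive mutant grown at 25 °C; plate controls were DMSO-treated mutant yeast for no effect and medium wells lacking yeast for full effect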
NALP1 yeast inh = inhibitors of NALP1 inflammasome in yeast; S. cerevisiae NALP1/ASC/caspase-1 growth, X-gal OD620, 72 h; inhibition, % at 10 µM; hit rate 0.61% among 280,000; AID 2071; in the data active = inhibition mostly above about 24%, no sharp cut-off; inactive = mostly below about 32%
tim10-1 inh = tim10-1 yeast growth inhibition. S. cerevisiae tim10-1 ts strain growth, BacTiter-Glo, 24 h. inhibition, % at 20 µM. hit rate 2.2% among 330,000. AID 463190;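 active = inhibition of at least 40%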;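 note: mutant grown at 25 °C; 0% = DMSO wells with yeast and 100% = wells holding no yeast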
SKKanGAS inh = SKKanGAS growth inhibition | S. pyogenes SKKanGAS, kanamycin growth, BacTiter-Glo, 6 h | inhibition, % at 7.5 µM | hit rate 1.3% among 300,000 | AID 1662;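 active = mean replicate score, as percent of positive control median, at least 50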;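 note: strain carries kanamycin resistance gene driven by streptokinase promoter and grows in 40 µg/ml kanamycin; loss of luminescence reflects streptokinase promoter inhibition or plain growth inhibition; 0% = median of DMSO wells and 100% = positive control at its reference dose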
TIM10 inh = TIM10 yeast growth inhibition | S. cerevisiae TIM10 strain growth, BacTiter-Glo luminescence, 24 h | inhibition, % at 10 µM | hit rate 1.4% among 330,000 | AID 463195;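 active = inhibition of 40% or more at the single tested concentration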;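 note: wild-type TIM10 isogenic control strain grown at permissive 25 °C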
PfHsp90 set2 = growth inhibition of yeast expressing Plasmodium Hsp90. S. cerevisiae expressing PfHsp90, BacTiter-Glo ATP, 48 h; yeast lacking PDR1 and PDR3 efflux regulators. inhibition, % at 9.4 µM. hit rate 0.32% among 310,000;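 active = every replicate shows inhibition above about 80%, whatever the replicate mean, limit read from the data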;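 note: 0% = DMSO neutral controls and 100% = 20 µM radicicol positive controls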
The depositor's hits bear a star; ? = inconclusive; / = not tested or not shown. Rows were chosen to be rich in hits. Some 4.8% of all compounds tested hit in one or more screens of this group.

SMILES	tim23-1 inh	NALP1 yeast inh	tim10-1 inh	SKKanGAS inh	TIM10 inh	PfHsp90 set2
O=C(COC(=O)c1ccco1)NCCNC(=O)COC(=O)c1ccco1	5	11	-6	6	-6	-1
C=CCOC(=O)C1=C(C)Nc2nnnn2C1c1cccs1 (stereo not drawn)	19	-4	2	0	-9	3
CCCSc1nsc(NC(=O)Nc2ccc(F)cc2F)n1	25	19	33	64*	-1	5
CC(C)CN1CCN(Cc2cccc3nccnc23)CC1CCO (stereo not drawn)	5	13	5	2	-14	-26
COc1ccc(C(=O)NC2CCCCCCC2)cc1OC	7	/	0	1	11	0
CC(C)c1ccc(Nc2nc(Cl)nc(Cl)n2)cc1	-1	12	-10	0	1	-6
CCN(CC)C(=O)c1sc(NC(=O)Cc2ccc(OC)cc2)c(C#N)c1C	12	43*	17	13	17	0
NS(=O)(=O)c1ccc(NC(=O)c2ccc(CSc3ccccc3)o2)cc1	4	12	6	1	8	-9
O=C1CCCC(=NCc2ccco2)C1	-11	-20	-15	5	-11	17
COc1cc(CNCc2ccccn2)ccc1OCc1c(Cl)cccc1Cl	9	-1	31	-9	-3	-40
Cc1ccccc1N1CC(C(=O)Nc2nnc(SCc3ccccn3)s2)CC1=O (stereo not drawn)	15	3	14	5	3	-10
CC1(C)S[C@@H]2[C@H](NC(=O)C(NC(=O)N3CCNC3=O)c3ccccc3)C(=O)N2[C@H]1C(=O)O (stereo partly drawn)	8	13	16	114*	-11	12
Cc1nn(CC(=O)NC2C(=O)N3C(C(=O)O)=C(CSc4nnnn4C)CSC23)cc1Br (stereo not drawn)	0	6	5	109*	-15	-6
COC(=O)c1c(C)oc(C)c(C(=O)OC)c1=O	-8	22*	-18	6	-17	8
Cn1cnnc1SCc1ccc(C(=O)N=Nc2c(O)n(Cc3ccc(Cl)cc3)c3ccccc23)cc1	28	32	18	57*	16	-1
Cc1ccc(C(NC(=O)NC(C)c2ccccc2)C(Cl)(Cl)Cl)cc1F (stereo not drawn)	17	39	25	57*	21	11
COCCCNC(=S)NNC(=S)Nc1cccc(Cl)c1	20	2	25	52*	33	-16
Cc1ccc(S(=O)(=O)N[C@@H](C)C(=O)OCC(=O)N2c3ccccc3NC(=O)C2(C)C)cc1	-15	/	-4	/	4	-13
Cc1nc2ccc(NC(=O)c3cc(S(=O)(=O)N4CCOCC4)ccc3C)cc2s1	-7	-5	6	1	10	6
CC(C)C[C@H](NC(=O)c1nc[nH]c1C(=O)NCC(=O)OC(C)(C)C)C(=O)OC(C)(C)C	25	/	9	9	13	30
O=C(NC(=S)NNC(=O)c1cccs1)c1ccc(Br)o1	-10	5	16	101*	6	5
c1ccc(CN2CCN(c3nc4ccccc4c4ccccc34)CC2)cc1	29	13	28	76*	15	0
COc1ccccc1N=Nc1ccc(O)c2ncccc12	32	10	8	94*	18	99*
CCn1nnc(NC(=S)NC(=O)c2ccc(-c3cccc(Cl)c3)o2)n1	41	/	35	-6	35	-17
O=S(=O)(c1ccc(F)cc1)N1CCN(C(=S)NCc2ccccc2)CC1	5	-1	-5	-2	-4	/
SMILES	tim23-1 inh	NALP1 yeast inh	tim10-1 inh	SKKanGAS inh	TIM10 inh	PfHsp90 set2
O=c1c2ccccc2cnn1-c1ccc2ccccc2c1	40	10	21	1	9	/
COc1ccc(CCNC(=O)COc2ccc(N(C)S(=O)(=O)c3ccc(C)cc3)cc2)cc1OC	6	8	11	-6	3	-1
COc1ccc(S(=O)(=O)N2CCOC2CNC(=O)C(=O)NCc2ccccc2Cl)cc1 (stereo not drawn)	15	10	2	52*	10	-6
Cc1n[nH]c(C)c1CCCOc1ccccc1	-13	19	5	?	-33	-14
O=C(O)c1cc(-c2ccccc2)c(N2CCOCC2)s1	4	10	3	8	6	17
CCCNc1nc(Nc2ccc(C)cc2)nc(N2CCCC2)n1	39	42*	17	33	1	-3
